Results filed as inconclusive are left out. Activity calls are given as the source filed them. How the source made its calls: active means hit-call score of the fitted dose curve at least 0.9, where 1 is the maximum; inconclusive means response in the unintended direction; inactive means score below 0.9.
test system: not listed separately; assay: ATG_M_19_TRANS: Attagene TRANS-FACTORIAL HepG2 Assay for M19 Transcription Factor (Internal Marker) (AID 2282974); details: HepG2 Attagene TRANS-FACTORIAL M19 internal marker reporter
In short: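 Gain-of-signal in reporter mRNA, relative to DMSO, was scored from capillary electrophoresis fluorescence. HepG2 cells carried transiently transfected multiple reporter transcription units and were incubated with test chemicals for 24 h.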

outcome, inactive:
CCC(C)(CCC(C)C)C(=O)O (stereo not drawn)
Clc1ccccn1
c1cc(N(CC2CO2)CC2CO2)ccc1Cc1ccc(N(CC2CO2)CC2CO2)cc1 (stereo not drawn)
CCCCCCOC(=O)CCCCCCCC(=O)OCCCCCC
CC1=NN(c2cc(Cl)c(S(=O)(=O)O)cc2Cl)C(=O)C1N=Nc1ccc(S(=O)(=O)O)cc1 (stereo not drawn)
O=C(O)Cc1c[nH]c2ccccc12
CCCCCCCCCCC1CO1 (stereo not drawn)
NCc1ccccc1
O=[N+]([O-])c1ccc2nc[nH]c2c1
C[Si](C)(C)O[Si](C)(C)O[Si](C)(C)C
CC(C)n1c(/C=C/[C@@H](O)C[C@@H](O)CC(=O)O)c(-c2ccc(F)cc2)c2ccccc21
Cc1cccnc1
Cc1ccccc1S(N)(=O)=O
CC(C)CC(=O)CC(C)CC(C)C (stereo not drawn)
CN(C)CCC(c1ccc(Cl)cc1)c1ccccn1 (stereo not drawn)
CC/C=C\CC1=C(C)CCC1=O
C[C@H]1C[C@H]2[C@@H]3CCC4=CC(=O)C=C[C@]4(C)[C@@]3(F)[C@@H](O)C[C@]2(C)[C@@]1(O)C(=O)CO
F[B-](F)(F)F
COCCCN
CC1=CCCC(C)(C)C12CCC(C)O2 (stereo not drawn)
CC(=O)c1nccs1
COc1ccccc1OCC(O)CO (stereo not drawn)
CC=CC(=O)O

test system: not listed separately; assay: ATG_GAL4_TRANS: Attagene TRANS-FACTORIAL HepG2 Assay for GAL4 (Internal Marker) (AID 2282976); details: HepG2 Attagene TRANS GAL4 internal marker reporter
In short: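 HepG2 cells transiently transfected with multiplexed GAL4-UAS reporter constructs were dosed for 24 h. Reporter mRNA was measured by RT-PCR, 6-FAM primer extension, HpaI digestion and capillary electrophoresis, and gain of signal was fitted relative to DMSO.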

outcome, inactive:
Clc1ccccn1
CCCCCCOC(=O)CCCCCCCC(=O)OCCCCCC
CC1=NN(c2cc(Cl)c(S(=O)(=O)O)cc2Cl)C(=O)C1N=Nc1ccc(S(=O)(=O)O)cc1 (stereo not drawn)
O=C(O)Cc1c[nH]c2ccccc12
CCCCCCCCCCC1CO1 (stereo not drawn)
Cc1cc(O)cc(C)c1Cl
CC(O)(P(=O)(O)O)P(=O)(O)O
OCCOCCOCCOCCOCCO
CCCOCCC
CN(C)CCC(c1ccc(Cl)cc1)c1ccccn1 (stereo not drawn)
COC(OC)C(C)c1ccccc1 (stereo not drawn)
O=C(O)c1nc(Cl)c(Cl)c(Cl)c1Cl

target: Estrogen-related receptor gamma (Homo sapiens) (UniProt P62508); assay: ATG_ERRg_TRANS: Attagene TRANS-FACTORIAL HepG2 Assay for human Estrogen-Related Receptor gamma (ERRg) (AID 2282977); details: HepG2 Attagene TRANS reporter, ERRg transactivation;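 further: hits increase reporter signal over DMSO so potencies reflect activators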
Sequence (P62508 whole entry, looked up, the tested form may be a part): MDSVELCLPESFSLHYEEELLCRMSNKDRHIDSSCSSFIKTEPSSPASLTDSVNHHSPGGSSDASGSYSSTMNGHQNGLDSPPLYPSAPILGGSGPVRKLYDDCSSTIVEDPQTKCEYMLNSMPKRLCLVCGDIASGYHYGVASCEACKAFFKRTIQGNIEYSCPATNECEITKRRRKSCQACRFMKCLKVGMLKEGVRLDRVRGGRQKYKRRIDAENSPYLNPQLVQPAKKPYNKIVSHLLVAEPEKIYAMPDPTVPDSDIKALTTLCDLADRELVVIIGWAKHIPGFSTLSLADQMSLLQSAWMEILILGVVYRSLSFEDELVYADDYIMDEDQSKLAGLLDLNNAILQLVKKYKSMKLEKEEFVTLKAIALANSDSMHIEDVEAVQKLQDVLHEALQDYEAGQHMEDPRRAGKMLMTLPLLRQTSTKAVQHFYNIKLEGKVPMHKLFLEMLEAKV
In short: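 Transient HepG2 transfectants, 24 h compound exposure, GAL4-UAS reporter mRNA by RT-PCR/6-FAM labelling/capillary electrophoresis; positive direction vs DMSO.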

outcome, inactive:
O=C(O)Cc1c[nH]c2ccccc12
NCc1ccccc1
Cc1cccnc1
CN(C)CCCN1c2ccccc2CCc2ccc(Cl)cc21
CC/C=C\CC1=C(C)CCC1=O
O=C(O)c1nc(Cl)c(Cl)c(Cl)c1Cl
CC=CC(=O)O

target: Glucocorticoid receptor (Homo sapiens) (UniProt P04150); assay: ATG_GR_TRANS: Attagene TRANS-FACTORIAL HepG2 Assay for human Glucocorticoid Receptor (GR) (AID 2282978); details: HepG2 Attagene TRANS GR reporter, mRNA transcription;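 further: activators score as hits since higher reporter transcript over DMSO is fitted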
Sequence (P04150 whole entry, looked up, the tested form may be a part): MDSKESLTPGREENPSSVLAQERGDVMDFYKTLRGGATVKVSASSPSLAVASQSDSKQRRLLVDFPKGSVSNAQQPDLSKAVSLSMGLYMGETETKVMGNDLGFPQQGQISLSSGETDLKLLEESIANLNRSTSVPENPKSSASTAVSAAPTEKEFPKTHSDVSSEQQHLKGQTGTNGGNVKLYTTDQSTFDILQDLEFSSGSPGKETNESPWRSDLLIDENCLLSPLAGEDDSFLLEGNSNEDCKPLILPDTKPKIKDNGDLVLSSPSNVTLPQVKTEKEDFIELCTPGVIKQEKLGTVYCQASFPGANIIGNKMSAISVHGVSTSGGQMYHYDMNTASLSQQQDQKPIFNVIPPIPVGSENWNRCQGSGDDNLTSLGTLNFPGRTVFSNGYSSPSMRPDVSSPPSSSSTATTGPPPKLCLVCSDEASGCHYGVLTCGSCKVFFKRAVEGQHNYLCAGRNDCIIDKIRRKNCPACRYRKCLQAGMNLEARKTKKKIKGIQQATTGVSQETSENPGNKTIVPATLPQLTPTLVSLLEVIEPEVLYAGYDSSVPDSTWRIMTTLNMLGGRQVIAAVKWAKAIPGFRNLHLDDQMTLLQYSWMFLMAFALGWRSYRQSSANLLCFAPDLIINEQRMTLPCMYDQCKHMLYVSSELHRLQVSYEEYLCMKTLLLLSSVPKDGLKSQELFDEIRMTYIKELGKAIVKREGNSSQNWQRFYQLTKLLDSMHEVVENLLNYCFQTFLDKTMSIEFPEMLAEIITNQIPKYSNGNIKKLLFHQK
In short: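 HepG2 transient transfection, multiple reporter units, GAL4-UAS under NR-GAL4 chimera control. 24 h treatment. Reporter mRNA by RT-PCR/CE fluorescence, DMSO as negative control.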

outcome, inactive:
CC1(C)S[C@@H]2[C@H](NC(=O)[C@H](N)c3ccccc3)C(=O)N2[C@H]1C(=O)O
CCCc1c(OCCCCc2nn[nH]n2)ccc(C(C)=O)c1O
c1cc(N(CC2CO2)CC2CO2)ccc1Cc1ccc(N(CC2CO2)CC2CO2)cc1 (stereo not drawn)
CCCCCCOC(=O)CCCCCCCC(=O)OCCCCCC
O=C(O)Cc1c[nH]c2ccccc12
NCc1ccccc1
CC(C)CC(=O)O
Cc1cc(O)cc(C)c1Cl
CC(C)n1c(/C=C/[C@@H](O)C[C@@H](O)CC(=O)O)c(-c2ccc(F)cc2)c2ccccc21
C=C(C)C(=O)OCC1CCCO1 (stereo not drawn)
CCCOCCC
CN(C)CCCN1c2ccccc2CCc2ccc(Cl)cc21
CC(=O)c1nccs1
O=C(O)c1nc(Cl)c(Cl)c(Cl)c1Cl
CC=CC(=O)O

target: Bile acid receptor (Homo sapiens) (UniProt Q96RI1); assay: ATG_FXR_TRANS: Attagene TRANS-FACTORIAL HepG2 Assay for Farnesoid X Receptor (FXR) (AID 2282979); details: HepG2 Attagene TRANS FXR-GAL4 reporter transcription;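 further: hits raise reporter mRNA above DMSO so AC50 marks FXR activation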
Sequence (Q96RI1 whole entry, looked up, the tested form may be a part): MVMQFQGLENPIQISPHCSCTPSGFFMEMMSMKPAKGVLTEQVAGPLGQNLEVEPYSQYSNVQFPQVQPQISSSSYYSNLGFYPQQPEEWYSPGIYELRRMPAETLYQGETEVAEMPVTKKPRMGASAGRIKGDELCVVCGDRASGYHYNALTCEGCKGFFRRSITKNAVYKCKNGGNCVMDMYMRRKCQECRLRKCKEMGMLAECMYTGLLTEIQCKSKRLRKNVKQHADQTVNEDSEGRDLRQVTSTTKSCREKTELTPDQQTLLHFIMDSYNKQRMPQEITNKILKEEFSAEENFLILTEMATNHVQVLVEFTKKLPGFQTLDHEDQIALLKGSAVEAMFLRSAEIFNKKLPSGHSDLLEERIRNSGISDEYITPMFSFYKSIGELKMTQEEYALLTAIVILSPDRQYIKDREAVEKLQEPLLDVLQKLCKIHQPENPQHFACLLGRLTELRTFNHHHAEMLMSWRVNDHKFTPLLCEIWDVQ
In short: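 HepG2 cells transiently transfected with reporter constructs in which a chimeric FXR-GAL4 protein drives a GAL4-UAS reporter; 24 h compound exposure. Reporter mRNA measured by RT-PCR, FAM labelling, HpaI digestion and capillary electrophoresis; gain-of-signal versus DMSO.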

outcome, inactive:
CCCc1c(OCCCCc2nn[nH]n2)ccc(C(C)=O)c1O
Clc1ccccn1
c1cc(N(CC2CO2)CC2CO2)ccc1Cc1ccc(N(CC2CO2)CC2CO2)cc1 (stereo not drawn)
O=C(O)Cc1c[nH]c2ccccc12
O=[N+]([O-])c1ccc2nc[nH]c2c1
C=C(C)C(=O)OCC1CCCO1 (stereo not drawn)
CC(C)CC(=O)CC(C)CC(C)C (stereo not drawn)
CC1=CCCC(C)(C)C12CCC(C)O2 (stereo not drawn)

target: Oxysterols receptor LXR-alpha (Homo sapiens) (UniProt Q13133); assay: ATG_LXRa_TRANS: Attagene TRANS-FACTORIAL HepG2 Assay for human Liver X Receptor alpha (LXRa) (AID 2282980); details: HepG2 Attagene TRANS reporter, LXRa transactivation
Sequence (Q13133 whole entry, looked up, the tested form may be a part): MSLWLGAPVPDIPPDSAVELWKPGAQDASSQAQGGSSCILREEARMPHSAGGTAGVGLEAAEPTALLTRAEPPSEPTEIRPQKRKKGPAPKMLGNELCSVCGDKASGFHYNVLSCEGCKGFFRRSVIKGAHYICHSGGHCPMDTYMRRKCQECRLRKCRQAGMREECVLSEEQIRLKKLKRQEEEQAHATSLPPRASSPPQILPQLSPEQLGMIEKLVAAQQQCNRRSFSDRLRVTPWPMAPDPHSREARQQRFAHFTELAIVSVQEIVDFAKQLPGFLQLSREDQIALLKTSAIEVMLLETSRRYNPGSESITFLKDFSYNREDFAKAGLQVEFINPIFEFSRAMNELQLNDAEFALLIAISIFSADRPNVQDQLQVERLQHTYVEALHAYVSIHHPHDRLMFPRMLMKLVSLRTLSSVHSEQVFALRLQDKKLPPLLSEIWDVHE
In short: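 HepG2 cells were transiently transfected with multiplexed reporter units driven by chimeric LXRa–GAL4 fusion proteins, then dosed for 24 h. Reporter mRNA was quantified by RT-PCR, fluorescent labelling and capillary electrophoresis; gain of signal fitted against DMSO baseline.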

outcome, inactive:
CC1(C)S[C@@H]2[C@H](NC(=O)[C@H](N)c3ccccc3)C(=O)N2[C@H]1C(=O)O
Cc1cc(C)c(S(=O)(=O)O)cc1N=Nc1cc(S(=O)(=O)O)c2ccccc2c1O
CCCc1c(OCCCCc2nn[nH]n2)ccc(C(C)=O)c1O
c1cc(N(CC2CO2)CC2CO2)ccc1Cc1ccc(N(CC2CO2)CC2CO2)cc1 (stereo not drawn)
CCCCCCOC(=O)CCCCCCCC(=O)OCCCCCC
CC1=NN(c2cc(Cl)c(S(=O)(=O)O)cc2Cl)C(=O)C1N=Nc1ccc(S(=O)(=O)O)cc1 (stereo not drawn)
O=C(O)Cc1c[nH]c2ccccc12
O=[N+]([O-])c1ccc2nc[nH]c2c1
CCCCn1cc[n+](C)c1
C[Si](C)(C)O[Si](C)(C)O[Si](C)(C)C
Cc1cc(O)cc(C)c1Cl
CC(C)n1c(/C=C/[C@@H](O)C[C@@H](O)CC(=O)O)c(-c2ccc(F)cc2)c2ccccc21
CC1=C(CC=O)C(C)(C)CCC1
CC(O)(P(=O)(O)O)P(=O)(O)O
Cc1cccnc1
Cc1ccccc1S(N)(=O)=O
CCCOCCC
CC/C=C\CC1=C(C)CCC1=O
F[B-](F)(F)F
COCCCN
CC1=CCCC(C)(C)C12CCC(C)O2 (stereo not drawn)
CC(=O)c1nccs1
O=C(O)c1nc(Cl)c(Cl)c(Cl)c1Cl
